This passage reports fold change and outcome results from PubChem BioAssay AID1259240 (Keith Lab, Institute of Cancer Science, University of …, 2017).

Values without a mark were called inactive. Active and inactive are the calls of the source. No stated cut-off is given here; in the data, active means fold change mostly below about -2 (no sharp cut-off); inactive means mostly above about -1.8.

The experiment is described as follows: TERT promoter activity modulators, primary screen, cell-based, luciferase reporter, human (AID 1259240). As to conditions: A2780 TERT promoter luciferase reporter, 16 h; at 20 µM, fold versus average of vehicle-only wells.
Take `CC1=CC2=NC(=O)/C(=C\c3cc(C)n(-c4ccccc4F)c3C)C(=N)N2O1`: the fold change is -1.81. As for `Oc1oc(-c2ccccc2)nc1C=Nc1ccc(Cl)c2cccnc12`, the compound was classed as inactive.

As to `O=C(O)c1cc(S(=O)(=O)O)cc(Nc2c3ccccc3nc3ccccc23)c1O`, the fold change is -1.04. Same read-out and setting: as for `Cc1cc(NC(=O)CSc2nnc(Cn3c(=O)sc4ccccc43)n2-c2ccccc2)no1`, the figure is 1.22; as for `COCCN1C(=O)c2oc3ccc(F)cc3c(=O)c2C1c1cccc(O)c1` (centres undefined), -1.86; as for `Cc1cc(C(=O)O)ccc1-n1c(C)cc(C=C2C(=O)c3ccccc3C2=O)c1C`, -2.23 (active). Consider `O=c1[nH]c2ncccc2c(=O)n1CCc1c[nH]c2ccccc12`, for which the fold change is -1.06. On the same count and under the same terms, next, `COc1ccc(S(=O)(=O)n2cnc3ccccc32)c(C)c1`: -1.08; `Cn1c(=O)c(=O)n(C)c2cc(S(=O)(=O)N3CCC(C(N)=O)CC3)ccc21`: -1.21. The same measure, in the same setting: next, `C=CCNC(=O)c1onc(C)c1Cl`: 1.22. On to `CCCN(CCC)C(=O)C1CCCN(S(=O)(=O)c2ccc3c(c2)oc(=O)n3C)C1` (centres undefined), for which the fold change is 1.49. On to `C=CCn1c(=N)n(CC(=O)C(C)(C)C)c2ccccc21`, for which the fold change was -1.1. Still for that read-out and setting: as for `CCOC(=O)C1=C(CS(=O)(=O)c2ccc(F)c(C)c2)NC(=O)NC1c1cc(OC)ccc1OC` (centres undefined), the figure is 1.23; as for `CC(C)Cc1c(O)nc(SCCN2CCOCC2)[nH]c1=O`, -1.64. On the same count and under the same terms, as for `CCOC(=O)N1CCC(Nc2c(N3CCCC3)c(=O)c2=O)CC1`, the figure is -1.12; as for `CCOC(=O)Cc1nnc2c(Nc3ccccc3Cl)nc3nonc3n12`, -1.8.

Take `CCn1c(Oc2ccccc2)nc2c1c(=O)n(C)c(=O)n2C`: the fold change was -1.53. The same measure, in the same setting: as for `CCN1C(=O)C2(/C(=C(/O)c3ccc(OC)cc3)C(=O)C(=O)N2CCOC)c2ccccc21` (centres undefined), the figure is 1.29; as for `COc1ccc(S(=O)(=O)n2nc(-c3ccc(Cl)cc3)cc2N)cc1OC`, 1.41. For the compound `Cc1nc(SCC(=O)Nc2ccc([N+](=O)[O-])cc2)c2c(=O)n(C)c(=O)n(C)c2n1`, the fold change was -1.11. On the same count and under the same terms, next, `O=c1cc(-c2cc(Br)cc3c2OCOC3)oc2ccccc12`: -1.26. Still for that read-out and setting: next, `N=C1/C(=C/c2ccc(SCc3ccco3)o2)C(=O)N=C2SC=C(c3ccccc3)N12`: -1.25; `O=c1c2ccccc2nc(N2CCOCC2)n1Cc1ccccc1`: -1.33; `CC(C)Cc1cc(C(=O)Nc2cnn(Cc3ccc(F)cc3)c2)no1`: -1.44.
